# Compound activity as filed in PubChem BioAssay.
# Compounds with a hit are over-represented: about 2.3% of the library has one in this group of screens.
# SENP8 block-1 – human SENP8 protease inhibitors, primary screen, biochemical, fluorescence, Nedd8 protein substrate, uHTS | recombinant SENP8 | inhibition, % at 20 µM | 360,000 tested, 0.64% active | AID 602440, 2012; in the data active means inhibition mostly above about 40%, no sharp cut-off; inactive means mostly below about 27%
# Target sequence (Q96LD8 whole entry, looked up): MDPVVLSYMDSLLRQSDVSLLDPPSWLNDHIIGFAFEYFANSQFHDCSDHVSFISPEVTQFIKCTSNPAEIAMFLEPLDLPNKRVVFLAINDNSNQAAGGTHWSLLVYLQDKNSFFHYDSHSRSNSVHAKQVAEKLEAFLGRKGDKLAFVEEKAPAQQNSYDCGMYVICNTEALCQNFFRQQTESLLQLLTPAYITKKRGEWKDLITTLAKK
# LGR2 antag – inhibitors of bursicon-induced LGR2 CRE-luciferase signal, primary screen, cell-based, HEK293, CRE-luciferase reporter, bursicon stimulation; Drosophila bursicon receptor LGR2 (rickets); 380,000 tested, 0.35% active; inhibition, % at 9.99 µM; bursicon-stimulated, 4 h;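 active means drop in luminescence signal, shown as inhibition above about 50% in the replicate tests, limit read from the data, passing the limit was not always enough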;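 further: agonist challenge used bursicon conditioned medium at about half maximal strength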
# HSP90 refold inh – HSP90 inhibitors, primary screen, cell lysate, luminescence; AID 1789, 2009; Rabbit reticulocyte lysate, luciferase refolding luminescence, 3 h; inhibition, % at 5.6 µM; 290,000 tested, 0.91% active;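 active means inhibition above the screen-wide mean plus 3 SD, computed separately per campaign, cut at about 16% in these data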;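 further: 0% = DMSO wells and 100% = 60 µM geldanamycin wells; inhibitors lower the luminescence because luciferase stays unfolded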
# SENP7 block – SENP7 protease inhibitors, primary screen, biochemical, luminescence, uHTS; recombinant SENP7, Z-RLRGG-aminoluciferin luminescence, 40 min; inhibition, % at 5 µM; 330,000 tested, 1.5% active; Sentrin-specific protease 7 (Homo sapiens), Q9BQF6; AID 434973, 2010;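 active means inhibition above about 50% at the single test dose, limit read from the data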;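 further: plate controls were DMSO with enzyme for no effect and no enzyme buffer wells for full effect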
# SENP6 block – SENP6 protease inhibitors, primary screen, biochemical, luminescence, uHTS. AID 2599, 2010. Sentrin-specific protease 6 (Homo sapiens), Q9GZR1. Recombinant SENP6 catalytic domain, aminoluciferin luminescence. 330,000 tested, 1.8% active. inhibition, % at 10 µM;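 active means inhibition above about 50% at the single tested dose, limit read from the data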;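 further: plate controls were DMSO wells with enzyme for no effect and DMSO wells lacking enzyme for full effect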
# SENP8 block-2 – SENP8 protease inhibitors, primary screen, biochemical, luminescence | Sentrin-specific protease 8 (Homo sapiens), Q96LD8 | purified SENP8, Z-RLRGG-aminoluciferin cleavage | inhibition, % at 10 µM | 330,000 tested, 1.2% active | AID 2540, 2010; in the data active means inhibition above about 50%
# SENP8 conf – SENP8 protease inhibitors, retest, confirmation, biochemical, luminescence, single concentration. AID 488912, 2010. Recombinant SENP8, Z-RLRGG-aminoluciferin luminescence, 60 min. inhibition, % at 12.5 µM. 6,200 tested, 40% active. shares compounds with SENP7 block;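 active means mean inhibition across replicates above about 50%, limit read from the data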
# SENP6 conf – SENP6 protease inhibitors, confirmation, biochemical, luminescence, single concentration; shares compounds with SENP7 block; recombinant SENP6, Z-RLRGG-aminoluciferin luminescence; inhibition, % at 12.5 µM; 6,200 tested, 58% active
# SENP7 confirm – SENP7 protease inhibitors, retest, confirmation, biochemical, luminescence, single concentration; shares compounds with SENP7 block; recombinant SENP7, Z-RLRGG-aminoluciferin luminescence, 40 min; inhibition, % at 12.5 µM; 6,200 tested, 69% active; AID 488917, 2010
# Casp3 SENP sel – caspase-3 protease inhibitors, confirmation, selectivity assay for SENP inhibitor project, biochemical, single concentration | shares compounds with SENP7 block | purified caspase-3, Z-DEVD-aminoluciferin luminescence, 60 min | inhibition, % at 12.5 µM | 6,200 tested, 60% active;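 active means mean inhibition above about 50%, limit read from the data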;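 further: plate controls were enzyme with DMSO for no effect and wells without caspase-3 for full effect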
# Target sequence (P42574 28-227 limits assumed): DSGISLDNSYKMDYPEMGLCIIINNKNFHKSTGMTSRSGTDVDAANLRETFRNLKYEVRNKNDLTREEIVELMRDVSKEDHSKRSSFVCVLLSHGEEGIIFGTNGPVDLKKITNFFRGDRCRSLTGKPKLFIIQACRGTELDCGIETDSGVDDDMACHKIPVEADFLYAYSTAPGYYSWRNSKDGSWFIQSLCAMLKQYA
# SENP luc ctr – counter-screen for SENP inhibitors: luminescence interference; inhibition, % at 12.5 µM; Pre-incubated SENP8/Z-RLRGG-aminoluciferin, luciferase luminescence interference; shares compounds with SENP7 block; AID 488919; 6,200 tested, 39% active;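 active means mean inhibition above about 50% when retested at one dose, limit read from the data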;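 further: plate controls were DMSO wells with completed reaction for no effect and substrate without enzyme for full effect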
# Starred values were filed as active, the others as inactive; ? = inconclusive; . = no result shown.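 How the source made its calls, unless noted: active means mean inhibition above about 50% in the one-dose retest (limit read from the data); inactive means the rest.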
SMILES,SENP8 block-1,LGR2 antag,HSP90 refold inh,SENP7 block,SENP6 block,SENP8 block-2,SENP8 conf,SENP6 conf,SENP7 confirm,Casp3 SENP sel,SENP luc ctr
COc1ccc(NC(=O)c2cccc(OC(F)F)c2)cc1Cl,11.9,-73.7,2.4,79.6*,76.4*,63.9*,8.8,76.3*,94.1*,60.1*,67.5*
O=[N+]([O-])c1ccc(N2CCN(S(=O)(=O)c3ccc(Cl)cc3)CC2)cc1NCc1cccnc1,39.4,4.6,0.7,10.8,-0.4,6.2,.,.,.,.,.
COc1cc2c(C#N)c(N3CCCCC3)nc(N)c2c(N)n1,-412.0,.,3.0,41.4,65.7*,62.1*,24.7,33.8,43.3,6.1,20.4
COc1cccc(-c2nnc(-c3ccco3)o2)c1,-110.9,-22.0,7.0,55.4*,66.7*,49.0,57.8*,56.1*,87.0*,80.2*,65.0*
COc1ccc(CN2C(=O)Cc3c2nc(N)c2c(N)nc(N4CCCCC4)c(C#N)c32)cc1,.,.,3.6,-1.8,60.6*,4.2,12.1,12.5,6.7,4.2,0.4
O=C(/C=C/c1ccco1)Nc1cc(Cl)ccc1C(=O)O,-43.9,3.2,-1.1,7.0,73.1*,55.6*,71.7*,71.1*,88.5*,70.2*,75.2*
Cc1ccc2c(c1)NC(=O)c1cccnc1N2,5.9,.,-5.7,33.8,52.3*,21.7,23.5,21.3,65.1*,63.1*,36.1
O=C(Nc1ccccc1)O/N=C/c1ccc(F)cc1,15.2,-11.8,3.0,59.0*,67.7*,42.2,67.1*,64.6*,89.1*,74.6*,48.5
Cc1ccc(-c2cnc3c(c2)C(=O)N([C@H](C)CO)C[C@H](C)[C@H](CN(C)S(C)(=O)=O)O3)cc1,.,-7.7,.,.,.,.,.,.,.,.,.
O=C(N/N=C/c1ccc(OC(=O)c2cccs2)cc1)c1ccccn1,-16.6,-12.8,4.8,73.8*,21.2,12.6,8.3,14.8,2.1,7.4,1.4
Cc1ccc(-c2nc(Nc3ccccc3)n[nH]2)cc1,-114.4,.,-1.8,50.9*,50.6*,14.0,16.0,35.1,72.8*,21.9,25.3
Cc1noc(C)c1NC(=O)N[C@@H]1CC[C@@H](CC(=O)Nc2ccc(-c3ccccc3)cc2)O[C@@H]1CO,.,21.6,.,.,.,.,.,.,.,.,.
Cc1noc(C)c1NC(=O)N(C)C[C@@H]1Oc2ccc(NS(C)(=O)=O)cc2CC(=O)N([C@@H](C)CO)C[C@H]1C,.,8.3,.,.,.,.,.,.,.,.,.
C(=N\Nc1ccccn1)/c1ccc2c(c1)OCCO2,-4.3,-25.3,4.5,83.2*,85.6*,71.6*,81.2*,80.1*,96.6*,84.1*,16.7
C[C@H]1CN([C@@H](C)CO)S(=O)(=O)c2ccc(-c3ccccc3)cc2O[C@H]1CN(C)C(=O)c1ccccc1F,.,4.0,.,.,.,.,.,.,.,.,.
COc1ccc(CC(=O)Nc2cccc(-c3nnc(-c4cccc(C)c4)o3)c2)cc1OC,15.0,?,1.4,1.8,8.9,-2.5,.,.,.,.,.
Cc1cc(C(=O)Nc2cccnc2)no1,12.5,20.3,1.3,-6.9,-13.3,-0.5,.,.,.,.,.
